According to the supplement of paper PMC11732987, “Enantioselective OTUD7B fragment discovery through chemoproteomics screening and high-throughput optimisation” (Communications Chemistry, 2025):

Assays:
Assay in all cases: log2 ratio of Biotin-Ahx-Ub-VS probe labelling (compound/DMSO); higher = less target engagement, active = hit call of the paper (q ≤ 0.05, log2 ratio ≤ -1)
Conditions in all cases: treatment time: 3 h
[1] = compound: CN(Cc1cccc(Br)c1)C(=O)CCl
Summary of the method: (§1)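 Compound at 50 or 200 µM, or DMSO, was applied for 3 h in triplicate to HEK293T lysate (495 µg per sample, Tris/CHAPS/IGEPAL buffer with protease inhibitors), after which Biotin-Ahx-Ub-VS was added at 0.5 µM final for 1 h. The labelled DUBs were pulled down with NeutrAvidin, digested with LysC and trypsin, and run by diaPASEF LC-MS/MS. Ratios are averaged base-two logs of compound over DMSO from median-normalised label-free quantities by unpaired t-test, counting only proteins with at least 2 unique peptides.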

[2] = compound: CN(Cc1cccc(OCc2ccccc2C)c1)C(=O)CCl
Summary of the method: as §1

[3] = compound: CN(Cc1ccccc1)C(=O)CCl
Summary of the method: as §1

[4] = compound: COc1ccc(CN(C)C(=O)CCl)cc1
Summary of the method: as §1

[5] = compound: COc1cccc(CN(CCCc2ccccc2)C(=O)CCl)c1
Summary of the method: as §1

[6] = compound: ClCC(=O)N1CCc2cc(Cl)c(Cl)cc2C1
Summary of the method: as §1

[7] = compound: ClCC(=O)N1CCc2nc(ncc2C1)-c1ccccc1
Summary of the method: as §1

[8] = compound: ClCC(=O)N1CCc2nocc2C1
Summary of the method: as §1

[9] = compound: ClCC(=O)N1CCc2scc(Br)c2C1
Summary of the method: as §1

[10] = compound: ClCC(=O)NC(C1CCCC1)c1cccs1
Summary of the method: as §1

[11] = compound: ClCC(=O)NC1CCCc2ccccc12
Summary of the method: as §1

[12] = compound: ClCC(=O)NC1CCOc2ccc(Cl)cc12
Summary of the method: as §1

[13] = compound: ClCC(=O)NC1CCSc2ccccc12
Summary of the method: as §1

[14] = compound: ClCC(=O)N[C@H]1CCCc2ccccc12
Summary of the method: as §1

[15] = compound: Fc1ccc(N2CCN(c3nc4c(CN(C(CCl)=O)CC4)cn3)CC2)cc1.Cl.Cl
Summary of the method: as §1

Measured: log2 ratio of Biotin-Ahx-Ub-VS probe labelling

USP48 (UniProt Q86UV5)
UniProt Q86UV5, sequence (Q86UV5 whole entry): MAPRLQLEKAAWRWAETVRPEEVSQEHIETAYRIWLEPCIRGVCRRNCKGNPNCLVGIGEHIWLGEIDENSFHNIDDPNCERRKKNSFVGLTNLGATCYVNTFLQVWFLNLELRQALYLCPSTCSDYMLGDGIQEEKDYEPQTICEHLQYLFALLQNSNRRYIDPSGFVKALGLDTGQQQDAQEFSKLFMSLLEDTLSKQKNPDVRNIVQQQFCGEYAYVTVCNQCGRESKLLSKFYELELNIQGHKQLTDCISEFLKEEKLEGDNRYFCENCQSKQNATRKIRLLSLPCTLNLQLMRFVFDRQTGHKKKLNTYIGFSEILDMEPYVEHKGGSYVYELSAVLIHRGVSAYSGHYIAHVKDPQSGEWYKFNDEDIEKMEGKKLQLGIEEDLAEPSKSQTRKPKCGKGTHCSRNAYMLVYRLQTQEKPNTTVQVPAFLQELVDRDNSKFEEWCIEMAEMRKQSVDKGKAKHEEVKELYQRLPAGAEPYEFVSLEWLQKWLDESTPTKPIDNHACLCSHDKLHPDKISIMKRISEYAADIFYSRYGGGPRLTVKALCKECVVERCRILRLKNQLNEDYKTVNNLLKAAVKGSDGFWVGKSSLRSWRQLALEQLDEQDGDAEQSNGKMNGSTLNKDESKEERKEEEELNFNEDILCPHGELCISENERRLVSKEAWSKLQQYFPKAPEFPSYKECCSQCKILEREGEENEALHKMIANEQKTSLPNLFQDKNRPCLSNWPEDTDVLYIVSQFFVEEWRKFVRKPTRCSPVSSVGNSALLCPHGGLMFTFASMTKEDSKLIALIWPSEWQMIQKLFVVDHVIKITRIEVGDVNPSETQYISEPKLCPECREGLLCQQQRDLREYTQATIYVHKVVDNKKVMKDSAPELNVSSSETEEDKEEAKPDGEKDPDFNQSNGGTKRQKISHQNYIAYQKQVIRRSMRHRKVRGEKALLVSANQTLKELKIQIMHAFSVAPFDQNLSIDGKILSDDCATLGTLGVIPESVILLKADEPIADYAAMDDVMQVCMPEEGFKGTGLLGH
inactive: [1]; compound concentration: 50uM -0.101 | [1]; compound concentration: 200uM -0.603 | [2]; compound concentration: 50uM -0.235 | [2]; compound concentration: 200uM -0.552 | [3]; compound concentration: 50uM -0.0688 | [3]; compound concentration: 200uM -0.18 | [4]; compound concentration: 50uM -0.0647 | [4]; compound concentration: 200uM -0.237 | [5]; compound concentration: 50uM -0.0292 | [5]; compound concentration: 200uM -0.259 | [6]; compound concentration: 50uM -0.214 | [6]; compound concentration: 200uM -0.0205 | [7]; compound concentration: 50uM -0.173 | [7]; compound concentration: 200uM -0.226 | [8]; compound concentration: 50uM -0.112 | [8]; compound concentration: 200uM -0.324 | [9]; compound concentration: 50uM -0.161 | [9]; compound concentration: 200uM -0.327 | [10]; compound concentration: 50uM -0.234 | [10]; compound concentration: 200uM -0.00963 | [11]; compound concentration: 50uM 0.13 | [11]; compound concentration: 200uM 0.0439 | [12]; compound concentration: 50uM -0.0252 | [12]; compound concentration: 200uM -0.167 | [13]; compound concentration: 50uM 0.207 | [13]; compound concentration: 200uM -0.0233 | [14]; compound concentration: 50uM -0.00252 | [14]; compound concentration: 200uM -0.144 | [15]; compound concentration: 50uM -0.0747 | [15]; compound concentration: 200uM -0.125

UniProt Q9UGI0
UniProt Q9UGI0, sequence (Q9UGI0 whole entry): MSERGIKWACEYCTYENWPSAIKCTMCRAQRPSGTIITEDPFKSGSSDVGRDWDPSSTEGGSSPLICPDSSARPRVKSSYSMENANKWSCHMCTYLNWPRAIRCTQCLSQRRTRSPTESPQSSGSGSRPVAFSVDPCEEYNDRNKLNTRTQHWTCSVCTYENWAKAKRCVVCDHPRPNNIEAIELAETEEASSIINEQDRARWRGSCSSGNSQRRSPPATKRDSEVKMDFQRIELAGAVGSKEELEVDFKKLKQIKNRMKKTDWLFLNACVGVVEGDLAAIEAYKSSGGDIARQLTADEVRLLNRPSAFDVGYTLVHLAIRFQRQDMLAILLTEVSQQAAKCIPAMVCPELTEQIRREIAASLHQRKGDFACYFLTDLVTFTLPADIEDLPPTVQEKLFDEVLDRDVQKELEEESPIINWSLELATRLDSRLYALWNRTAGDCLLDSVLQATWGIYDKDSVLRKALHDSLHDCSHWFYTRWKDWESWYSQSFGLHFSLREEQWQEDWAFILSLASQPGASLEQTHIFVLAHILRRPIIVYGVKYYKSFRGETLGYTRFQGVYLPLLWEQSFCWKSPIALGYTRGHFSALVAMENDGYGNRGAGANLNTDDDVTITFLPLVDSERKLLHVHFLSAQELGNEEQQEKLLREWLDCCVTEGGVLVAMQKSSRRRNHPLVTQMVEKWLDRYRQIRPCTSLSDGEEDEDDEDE
active: [8]; compound concentration: 200uM -1.16 | [9]; compound concentration: 200uM -1.14
inactive: [1]; compound concentration: 50uM -0.13 | [1]; compound concentration: 200uM -0.336 | [2]; compound concentration: 50uM -0.392 | [2]; compound concentration: 200uM -0.664 | [3]; compound concentration: 50uM -0.482 | [3]; compound concentration: 200uM -0.697 | [4]; compound concentration: 50uM -0.127 | [4]; compound concentration: 200uM -0.258 | [5]; compound concentration: 50uM -0.157 | [5]; compound concentration: 200uM -0.231 | [6]; compound concentration: 50uM 0.132 | [6]; compound concentration: 200uM -0.542 | [7]; compound concentration: 50uM 0.0381 | [7]; compound concentration: 200uM -0.223 | [8]; compound concentration: 50uM -0.539 | [9]; compound concentration: 50uM -0.277 | [10]; compound concentration: 50uM -0.0906 | [10]; compound concentration: 200uM 0.116 | [11]; compound concentration: 50uM -0.0757 | [11]; compound concentration: 200uM -0.346 | [12]; compound concentration: 50uM -0.41 | [12]; compound concentration: 200uM -0.0672 | [13]; compound concentration: 50uM -0.265 | [13]; compound concentration: 200uM -0.226 | [14]; compound concentration: 50uM -0.182 | [14]; compound concentration: 200uM -0.337 | [15]; compound concentration: 50uM -0.0659 | [15]; compound concentration: 200uM -0.664

USP12 (UniProt O75317)
UniProt O75317, sequence (O75317 whole entry): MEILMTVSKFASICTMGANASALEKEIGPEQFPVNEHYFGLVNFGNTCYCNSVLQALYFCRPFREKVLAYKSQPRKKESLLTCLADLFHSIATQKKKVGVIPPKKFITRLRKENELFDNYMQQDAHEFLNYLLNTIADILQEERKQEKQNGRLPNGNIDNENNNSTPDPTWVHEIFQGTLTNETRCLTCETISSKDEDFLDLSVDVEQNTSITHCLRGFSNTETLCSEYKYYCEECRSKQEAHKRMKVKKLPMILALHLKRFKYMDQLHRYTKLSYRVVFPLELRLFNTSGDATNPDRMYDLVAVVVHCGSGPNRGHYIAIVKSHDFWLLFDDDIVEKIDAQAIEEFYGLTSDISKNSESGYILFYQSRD
active: [6]; compound concentration: 200uM -2.18 | [15]; compound concentration: 200uM -1.16
inactive: [1]; compound concentration: 50uM -0.144 | [1]; compound concentration: 200uM -0.188 | [2]; compound concentration: 50uM -0.484 | [2]; compound concentration: 200uM -0.602 | [3]; compound concentration: 50uM -0.0519 | [3]; compound concentration: 200uM -0.89 | [4]; compound concentration: 50uM -0.0378 | [4]; compound concentration: 200uM -0.439 | [5]; compound concentration: 50uM -0.477 | [5]; compound concentration: 200uM -0.852 | [6]; compound concentration: 50uM -0.202 | [7]; compound concentration: 50uM 0.154 | [7]; compound concentration: 200uM -0.813 | [8]; compound concentration: 50uM -0.195 | [8]; compound concentration: 200uM -0.415 | [9]; compound concentration: 50uM 0.0837 | [9]; compound concentration: 200uM -0.475 | [10]; compound concentration: 50uM 0.0281 | [10]; compound concentration: 200uM -0.0926 | [11]; compound concentration: 50uM -0.289 | [11]; compound concentration: 200uM -0.199 | [12]; compound concentration: 50uM -0.354 | [12]; compound concentration: 200uM -0.202 | [13]; compound concentration: 50uM -0.191 | [13]; compound concentration: 200uM -0.363 | [14]; compound concentration: 50uM -0.253 | [14]; compound concentration: 200uM -0.148 | [15]; compound concentration: 50uM -0.289
